# From PubChem BioAssay
# FBPA Giardia inh – blocks Giardia fructose-bisphosphate aldolase activity. A8B2U2. purified Giardia FBPA. Potency, µM (highest dose often 59.6 µM), for inactives: at the top dose activity, negative = inhibition, usual class: inhibitors. hit rate 0.71% among 290,000; also: potency is read from the fitted curve at half-maximal effect; % is scaled to controls: 0 for no effect and ±100 for the full control effect; nearly all actives have a fitted effect of over 55% in size
#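 40 nM FBPA preincubated 10 min at RT with compound (up to 57.5 uM final), then substrate plus GAPDH/TPI/NAD/arsenate coupling and diaphorase/resazurin added. Fluorescence read after 20 min at RT, 525/598 nm.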
# Shiga toxin inh – blocks Shiga toxin action in Vero cells; AID 2315; Vero cells, Shiga toxin protein synthesis inhibition reporter; inhibition, % at 38.7 µM; hit rate 9.2% among 290,000; in the data active = inhibition mostly above about 28%, no sharp cut-off; inactive = mostly below about 43%; also: 0% is about no effect
# RE007 growth inh – less growth of the S. pombe RE007 Vpr strain | S. pombe RE007 Vpr strain, BacTiter-Glo ATP luminescence, 24 h | Potency, µM (titrated, usually from 92.2 µM), for inactives: at the top dose activity change, negative = less growth, usual class: inhibitors | hit rate 0.21% among 360,000; active = well fitted falling curve with a large enough effect; inconclusive = small, poorly fitted or top-dose-only effect; inactive = no such curve, though single readings can be large or run the other way; also: potency is read from the fitted curve at half-maximal effect; % is scaled to controls: 0 for no effect and ±100 for the full control effect; nearly all actives have a fitted effect of over 50% in size
#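 Fission yeast strain RE007, carrying one chromosomally integrated HIV-1 vpr copy, was seeded at OD 0.01 in PMG+AL medium with 23 nL pinned compound. After 24 h at 30 °C and 99% humidity, viability was read by BacTiter-Glo luminescence.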
# Cycloheximide cs – counter-screen for Shiga toxin inhibitors: cycloheximide protein synthesis inhibition; max response, %; hit rate 12% among 300,000; cell reporter, cycloheximide protein synthesis inhibition counterscreen; AID 2314; in the data active = max response mostly above about 13%, no sharp cut-off; inactive = mostly below about 14%; also: read at 38.3 µM for the half of the compounds with a filed dose; 0% is about no effect
# LmPK inh – inhibitors of Leishmania mexicana pyruvate kinase; Q27686; AID 1721; purified LmPK, Kinase-Glo ATP luminescence, 1 h; hit rate 0.37% among 290,000; Potency, µM (titrated, usually from 57.5 µM), for inactives: top-dose activity change, negative = inhibition, most hits filed as inhibitors; also: potency is read from the fitted curve at half-maximal effect; % is scaled to controls: 0 for no effect and ±100 for the full control effect
# Target sequence (Q27686 whole entry, looked up): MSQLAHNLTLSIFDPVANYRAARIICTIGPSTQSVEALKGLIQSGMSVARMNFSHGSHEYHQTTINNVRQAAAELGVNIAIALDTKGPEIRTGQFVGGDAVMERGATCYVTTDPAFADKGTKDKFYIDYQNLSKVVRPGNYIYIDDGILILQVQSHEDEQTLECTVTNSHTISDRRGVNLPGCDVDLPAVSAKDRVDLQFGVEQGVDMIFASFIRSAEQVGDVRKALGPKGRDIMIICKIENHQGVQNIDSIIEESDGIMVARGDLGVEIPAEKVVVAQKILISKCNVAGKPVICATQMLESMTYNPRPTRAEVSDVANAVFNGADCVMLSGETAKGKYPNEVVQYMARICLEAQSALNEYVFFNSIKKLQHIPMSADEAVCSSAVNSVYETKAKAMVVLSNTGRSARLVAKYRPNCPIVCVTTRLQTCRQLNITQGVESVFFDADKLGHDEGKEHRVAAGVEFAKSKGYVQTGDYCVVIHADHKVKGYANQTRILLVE
#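 In 50 mM imidazole pH 7.2 with 7 mM MgCl2, LmPK (0.1 nM) turned over PEP (0.5 mM) and ADP (0.1 mM) for 1 h at room temperature. Luciferase read-out of ATP.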
# Tb PYK inh – T. brucei pyruvate kinase inhibition. hit rate 0.12% among 410,000. Q57TT1. Potency, µM (series often up to 76.8 µM), inactives show top-dose activity, negative = inhibition, usual class: inhibitors. TbPYK enzyme, Kinase-Glo Plus ATP luminescence, 45 min; also: potency is read from the fitted curve at half-maximal effect; % is scaled to controls: 0 for no effect and ±100 for the full control effect; nearly all actives have a fitted effect of over 50% in size
#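 Quantitative HTS: titrated library compounds versus trypanosomal pyruvate kinase in TEA buffer (pH 7.2) containing KCl, MgCl2, BSA and Tween-20. Reactions were initiated with ADP, 130 uM final. Kinase-Glo Plus luminescence was read after 45 min at RT.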
# * = called active by the depositor; ? = inconclusive; . = no result given; [ ] = dose if it differs, or a comment. The full list was thinned out, with hits kept by preference. Unless noted, calls follow the shape of the dose curve; as a rule, active = well fitted curve in the direction sought with a large enough effect; inconclusive = small, poorly fitted or top-dose-only effect, or another doubt; inactive = no such curve, though single readings can be large; an effect the other way counts as inactive or inconclusive.
SMILES,FBPA Giardia inh,Shiga toxin inh,RE007 growth inh,Cycloheximide cs,LmPK inh,Tb PYK inh
COC(=O)[C@@]1(Cc2ccc(OC)cc2)[C@H]2c3cc(C(=O)N(C)C)n(Cc4ccc(Cl)c(C(F)(F)F)c4)c3C[C@H]2CN1C(=O)c1ccccc1,-13%,.,.,.,.,.
O=C(c1ccc(Br)cc1)N(Cc1ccco1)c1ccccn1,.,.,.,.,.,-6%
CCOC(=O)c1sc(=NC(=O)c2cccs2)n(C)c1C,4%,96*,-18%,48*,-12%,4%
O=C(O)c1ccc(NC(=O)c2cc(S(=O)(=O)N3CCCCC3)c(Cl)cc2Cl)cc1,.,.,.,.,.,7%
Cc1ccc(NC(=O)C(Nc2ccccc2)c2ccccc2)cc1 (centres undefined),1%,-11,4%,1,0%,-9%
Fc1cccc(Cl)c1CSc1ccc(-c2cccnc2)nn1,-7%,143*,-4%,36*,1%,3%
COc1cccc(-c2cc(C(=O)Nc3cccc(O)c3)no2)c1,0%,33,-1%,23,-27%,?
N[C@@H]1C(O)OC(CO)C(O)C1O (some centres undefined),0%,.,.,.,.,1%
CCn1c(-c2ccco2)n[nH]c1=S,?,-12,1%,-2,1%,?
CCOc1ccc(NC(=O)CN(c2ccc(OC)cc2)S(C)(=O)=O)cc1,1%,121*,15%,98*,8%,-12%
COc1cccc(/C=C2\SC(=S)N(N3CCOCC3)C2=O)c1OC,-4%,15,34%,23*,-1%,-12%
O=C(/C=C/Nc1ccc(F)cc1)c1ccco1,-9%,67*,?,35*,13µM*,-17%
C/C(=N\NC(=O)c1c(Cl)c(C)nn1C)c1ccc(NC(=O)C2CCC2)cc1,.,18,-8%,-3,-4%,2%
Nc1c(C(=O)c2ccccc2)sc2nsc(SCCN3CCOCC3)c12,-22%,29*,-7%,23*,5%,-2%
CCOc1ccc(N2C(=O)C(Cl)=C(Nc3ccccc3O)C2=O)cc1,-10%,97*,?,37*,1%,-7%
Cc1c(C(=O)NCc2cccnc2)sc2nc(-c3ccc(F)cc3)cn12,-1%,45*,3%,30*,4%,-14%
Cc1nnc(NC(=O)c2sc3ccccc3c2Cl)s1,?,-21,?,11,-10%,-7%
O=c1[nH]c(COc2ccc(Cl)cc2Cl)nc2ccccc12,.,41*,9%,38*,3%,3%
CCNC(=S)NNC(=O)c1cc(C)nc2ccccc12,-6%,-9,-1%,-1,-6%,8%
Cc1ccc(S(=O)(=O)Nc2cc3c(cc2N2CCOCC2)n(C)c(=O)n3C)c(C)c1,.,.,.,.,.,-4%
O=C1CCN(Cc2ccccc2)CCN1[C@H](CO)c1ccccc1,4%,-1,7%,1,-5%,2%
COc1ccc(-c2nc(NC(=O)C3CC(=O)N(c4ccc5c(c4)OCCO5)C3)sc2C)cc1 (centres undefined),-6%,41,9%,28*,3%,-19%
CCN(CC)CC(C)(C)COC(=O)c1oc2ccccc2c1C,0%,43*,-11%,16,0%,0%
COc1cc(C(=O)NCC2CCCO2)ccc1OCc1ccccc1 (centres undefined),.,10,15%,6,-2%,-6%
COc1ccc(N=Cc2c(O)n(Cc3cccs3)c(=O)[nH]c2=O)cc1,1%,-13,10%,-2,6%,-1%
SMILES,FBPA Giardia inh,Shiga toxin inh,RE007 growth inh,Cycloheximide cs,LmPK inh,Tb PYK inh
COc1ccc(-c2nc(C)c(CCNC(=O)C(=O)Nc3ccccc3C#N)s2)cc1OC,.,.,.,.,.,6%
O=C(c1cccn2c(=O)c3cc4ccccc4cc3nc12)N1CCN(c2ccccc2)CC1,10%,35*,.,23*,-2%,.
Cc1ccc(-c2ccc(NC(=O)C3C4C=CC(C4)C3C(=O)O)cc2)o1 (centres undefined),0%,62*,?,46*,-5%,0%
CC(C)Nc1nc(NC(C)C)nc(SCCOC(=O)Nc2ccc(Cl)cc2Cl)n1,0%,-6,-1%,21*,-1%,4%
O=C(NCc1cccnc1)C(=O)Nc1nc2ccccc2s1,-1%,93*,17%,39*,-10%[11.5 µM],-2%
COc1cccc(CNC(=O)C(CC(C)C)NS(=O)(=O)c2ccc3c(c2)oc(=O)n3C)c1 (centres undefined),.,.,.,.,.,-3%
CNc1nc2c(-c3ccc(Cl)cc3)nnn2c2ccccc12,-4%,17,-9%,15,5%,-11%
COc1ccccc1-c1nc(NCc2ccccc2)c2ccccc2n1,-4%,.,.,.,.,.
CC[C@H](C)[C@H](NC(=O)[C@H](Cc1ccc(O)cc1)NC(=O)[C@H](Cc1cnc[nH]1)NC(=O)[C@H](CCCNC(=N)N)NC(=O)[C@H](CC(C)C)NC(=O)[C@H](C)NC(=O)[C@H](CO)NC(=O)[C@H](Cc1ccc(O)cc1)NC(=O)[C@H](Cc1ccc(O)cc1)NC(=O)[C@H](CCCNC(=N)N)NC(=O)[C@H](C)NC(=O)[C@H](CCSC)NC(=O)[C@H](CC(=O)O)NC(=O)[C@H](CCC(=O)O)NC(=O)[C@H](C)NC(=O)[C@@H]1CCCN1)C(=O)N[C@@H](CC(N)=O)C(=O)N[C@@H](CC(C)C)C(=O)N[C@H](C(=O)N[C@H](C(=O)N[C@@H](CCCNC(=N)N)C(=O)N[C@@H](CCC(N)=O)C(=O)N[C@@H](CCCNC(=N)N)C(=O)N[C@@H](Cc1ccc(O)cc1)C(N)=O)[C@@H](C)O)[C@@H](C)CC,4%,-7,.,-1,.,.
O=C(NNC(=O)c1cccs1)c1ccc2ccccc2c1,10%,51*,9%,29*,-5%,4%
Cc1cc(N/N=C/c2ccccc2)nc(N)n1,-7%,50*,2%,20*,-14%,3%
